Most compounds without a hit are left out; they make up all but 11% or so of the library.
AMA1-RON2 inh: disrupts binding of P. falciparum AMA1 to RON2. actives 0.2% (n = 360,000). AlphaScreen AMA1-biotinylated RON2 peptide binding. Potency, µM (series often up to 58.2 µM), usual class: inhibitors. AID 720542; note: nearly all actives have a fitted effect of over 45% in size
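AMA1 (3D7) with his tag at 25 nM final met compounds first, then biotinylated RON2 peptide at 25 nM; detection used donor plus acceptor beads, 10 µg/mL apiece, read by AlphaScreen after 30 min at room temperature.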
Pf growth 96h: inhibits malaria parasite growth, 96 h. P. falciparum luciferase reporter growth, 96 h. Potency, µM (series often up to 28.7 µM), hits mostly inhibitors. actives 6.9% (n = 320,000)
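Readout is luminescence from an integrated firefly luciferase in P. falciparum. Red cells, 2% hematocrit and 0.05% parasitemia final, were cultured with compound through two parasite generations (96 hours) at 37 C, 5% CO2.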
Pf growth 48h: inhibits P. falciparum growth in the first generation, 48 h; P. falciparum luciferase growth in erythrocytes, 48 h; Potency, µM (doses to about 28.7 µM), actives largely listed as inhibitors; actives 5.9% (n = 310,000); AID 504832
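Compounds are pin-transferred into medium, infected erythrocytes (2% hematocrit, 0.1% parasitemia final) are added, and plates sit one parasite generation at 37 C in 5% CO2. Detection reagent is then added and luminescence measured.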
HCV inhibitor: HCV inhibition. Huh7.5.1 HCVcc-Cre infection, luciferase reporter, 44 h. Potency, µM (series often up to 41.8 µM), hits mostly inhibitors. actives 3.4% (n = 340,000). AID 651820
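1,000 cells/well; 4 h culture; + compound; + HCVcc-Cre (~0.5 moi); 44 h; luciferase substrate, RT 15 min; read 15 sec.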
Numbers stand for hits; n = inactive; u = inconclusive; x = not tested or not shown; ! = not confirmed by another sample; [ ] = dose if it differs, or a comment. Calls come from the whole dose curve; as a rule, active = well fitted curve in the direction sought with a large enough effect; inconclusive = small, poorly fitted or top-dose-only effect, or another doubt; inactive = no such curve, though single readings can be large; an effect the other way counts as inactive or inconclusive.

SMILES | AMA1-RON2 inh | Pf growth 96h | Pf growth 48h | HCV inhibitor
Cn1nccc1C(=O)NC1CCN(Cc2ccccc2)CC1 | n | n | n | n
O=C(Cn1cc([N+](=O)[O-])cn1)NCCc1c[nH]c2ccccc12 | n | u | n | n
CCC1CCc2sc(C(=O)OCC(=O)N(CCOC)c3c(N)n(Cc4ccccc4)c(=O)[nH]c3=O)cc2C1 (stereo unspecified) | n | 10µM | u | u
CN1CCN(CCOC2c3ccccc3CSc3ccc(Cl)cc32)CC1 (stereo unspecified) | n | 10µM | u | u
O=C(O)C1Cc2ccccc2N2CCCC12 (stereo unspecified) | n | 1.9µM | u | n
CCOC(=O)c1c(NC(=O)COC(=O)c2cc(OC)c(OC)cc2[N+](=O)[O-])sc(C)c1C | n | n | n | n
O=C(CN1CCOCC1)NNC(=S)Nc1ccccc1 | n | 13µM | n | n
O=S(=O)(Nc1nc2ccccc2nc1-[n+]1cccc(N=C([O-])c2ccc(Cl)cc2)c1)c1ccccc1 | n | 8.28µM | u | n
CC1CCN(C(=O)COC(=O)C2CCN(S(=O)(=O)c3ccc4c(c3)OCCO4)CC2)CC1 | n | n | n | n
Cc1cccc(/C=N/NC(=O)c2cc(C)nc3ccccc23)n1 | n | n | n | n
CCOC(=O)c1c(C)[nH]c(C(=O)OCC(=O)NCCc2ccc(OCC)c(OCC)c2)c1C | n | u | 13.1µM | u
COc1ccc(NC(=O)CN(C)S(=O)(=O)c2ccc3c(c2)c(=O)n(C)c(=O)n3C)cc1 | n | 13.1µM | n | n
O=C(CN1CCOCC1)NNc1c2ccccc2nc2ccccc12 | n | u | u | 8.9µM
N=c1sccn1Cc1ccc(Cl)cc1Cl | n | n | n | u
CN(C)S(=O)(=O)N1CCC(Oc2ccc(C(=O)NC3CCCCC3)cc2)CC1 | n | 13µM | u | n
O=C1NCCNC1(c1c[nH]c2ccccc12)C(F)(F)F (stereo unspecified) | n | 1µM | x | n
C[C@@H]1CN([C@H](C)CO)C(=O)CCCn2cc(nn2)CO[C@H]1CN(C)C(=O)c1ccccc1 | n | x | x | x
CCCCNC(=O)C1(C)CCCCN1C(=O)c1ccc2sccc2c1 (stereo unspecified) | n | x | x | x
CCNC(=S)NC1CC2CCCC(C1)N2CCc1ccccc1 (stereo unspecified) | n | 8.28µM | u | u
C#CCN(C[C@@H]1[C@@H](OC(=O)Nc2cccs2)[C@@H](OC(=O)Nc2cccs2)Cn2c(=O)n(CCCCCC)c(=O)n21)S(=O)(=O)c1ccc(C)cc1 | n | x | x | x
C=CCNc1nc(-c2ccccc2)nc(-n2ccnc2)n1 | n | u | 13.1µM | 2.51µM
CCOC(=O)N1CCN(Cc2ccccn2)CC1 | n | n | n | n
COC(=O)c1cc(=O)n(CCc2ccc(OC)cc2)c(=Nc2ccc(F)c(Cl)c2)s1 | n | n | x | u
CCC(CC)C(=O)N(CCc1ccc(OC)cc1)Cc1nc2ccccc2c(=O)[nH]1 | n | 11.7µM | x | 22.4µM
O=C(CN1CCOCCOCCOCC1)Nc1ccccc1 | n | n | x | n
SMILES | AMA1-RON2 inh | Pf growth 96h | Pf growth 48h | HCV inhibitor
Cc1cc(N2CCCCC2)nc(NCc2ccccc2)n1 | n | 2.9µM | 3.3µM | u
O=C(O)c1ccccc1C(=O)Nn1cnnc1 | n | n | n | n
CC(NC(=O)c1ccccc1)C(=O)OCC(=O)c1c(N)n(C)c(=O)n(C)c1=O (stereo unspecified) | n | n | u | n
C(#CC12CC3CC(CC(C3)C1)C2)CN1CCOCC1 | n | u | n | n
Cn1c2ccccc2c(=O)c2ccc(C#CC3(O)CCCCC3)cc21 | n | n | n | 10µM
COC(=O)CCC(=O)OC1(C)C(=O)C=C2C=C(C3CC3)N(Cc3ccco3)C=C2C1=O (stereo unspecified) | n | u | 12µM | n
CCC1=C(c2ccc(C)cc2)S(=O)(=O)N=C1N1CCC(C(=O)NCCCN2CCCCC2C)CC1 (stereo unspecified) | n | n | n | n
Cc1ccc(C(NC(=O)C(C)C)c2cc([N+](=O)[O-])c3cccnc3c2O)cc1 (stereo unspecified) | n[2.32 µM] | n | n | 12.6µM
COc1cc(S(=O)(=O)N2CC(=O)Nc3ccccc32)ccc1NC(C)=O | n | n | n | n
CCOC(=O)c1c(C)n(Cc2ccco2)c2ccc(OC)cc12 | n | x | n | 12.6µM
COc1cccc2c(=O)n(CC(=O)NCCc3ccccc3)ccc12 | n | 3.29µM | 1.85µM | n
c1cncc(-c2nc(NCCCn3ccnc3)c3ccccc3n2)c1 | u | u | n | u
Nc1c(N(C(=O)Nc2ccc(Cl)c(Cl)c2)C2CCCC2)c(=O)[nH]c(=O)n1Cc1ccccc1 | n | x | n | 11µM
COC(=O)C1=CN(CCOC23CC4CC(CC(C4)C2)C3)C=C(C(=O)OC)C1c1ccsc1 | n | u | u | 31.6µM
O=C(Nc1ccccc1C(=O)Nc1ccccc1)c1ccccc1F | n | u | n[0.00184 µM] | n
O=C(CCl)N=c1sccn1Cc1ccccc1Cl | n | 0.738µM | 0.262µM | 0.562µM
C#C[C@]1(O)CC[C@@H]2[C@H]3CCC4=CCCC[C@@H]4[C@@H]3CC[C@@]21C | x | n | n | x
COc1cc2[nH]c(=O)n(CCCC(=O)NCCc3ccccc3)c(=O)c2cc1OC | n | 5.22µM | u | u
CN(C)S(=O)(=O)N1CCC(Oc2cccc(C(=O)NC3CCCCC3)c2)CC1 | n | n | n | 5.6µM
O=c1[nH]c2cc3ccccc3cc2nc1-c1nnnn1Cc1ccccc1 | n | x | x | x
Cc1cc(NC(=O)CSc2nc3c(sc4ccccc43)c(=O)n2CCCN2CCOCC2)n[nH]1 | n | u | x | 5.62µM
Cn1c(SCC(=O)NC2CCCCC2)nnc1-c1cccc(N)c1 | n | 4.1µM | n | n
COc1ccccc1C(CNC(=O)c1cccc(S(=O)(=O)N2CCCc3ccccc32)c1)N(C)C (stereo unspecified) | n[11.6 µM] | x | x | u
CC(C)CNC(=O)c1c(N)n(Cc2ccc3c(c2)OCO3)c2nc3ccccc3nc12 | n | x | 6.57µM | n
CNC(C)C#Cc1c(-c2cc(OC)c(OC)c(OC)c2)noc1C (stereo unspecified) | n | 14.7µM | u | u
SMILES | AMA1-RON2 inh | Pf growth 96h | Pf growth 48h | HCV inhibitor
COc1cc(/C=N/N=C/c2cc(OC)c(O)c(OC)c2)cc(OC)c1O | n | 4.15µM | 10.4µM | n
Cc1cc(C)nc(SCC(=O)Nc2ccc(S(=O)(=O)NCCO)cc2)n1 | n | n | x | n
O=[N+]([O-])c1ccccc1/C=N/Nc1nc(N2CCCC2)nc(N2CCCC2)n1 | n | u | n | n
COc1ccccc1CN(C)C(=O)c1cccc(S(=O)(=O)N2CCCc3ccccc32)c1 | n | 9.3µM | 7.4µM | 10µM
O=C(c1cccnc1)N1CCN(S(=O)(=O)c2ccc(F)cc2)CC1 | n | u | n | n
O=c1[nH]c(C2CCN(S(=O)(=O)c3ccc(C(F)(F)F)cc3)CC2)nc2c1nnn2Cc1ccccc1 | n | u | u | n
Cc1cccc(C)c1NC(=O)CN(C)C(=O)C(c1ccccc1)c1ccccc1 | n | n | n | n
COc1cc2c(cc1O)CC1c3c(cc(O)c(OC)c3-2)CCN1C (stereo unspecified) | n | n | u | n
Cn1c(SCC(=O)NC2CCCC2)nnc1-c1ccncc1 | n | n | n | n
Cc1ccc(-c2c[n+](CC(=O)OCc3ccccc3)c3n2CCC3)cc1 | n | n | n | n
CCOC(=O)C(O)(c1ccc(NC(=O)c2ccc(Cl)c(Cl)c2)cc1)C(F)(F)F (stereo unspecified) | n | u | 9.3µM | u

Source: PubChem BioAssay
